Screening results as filed in PubChem BioAssay.
FGF22 binding: shifts melting point of recombinant human FGF22; recombinant FGF22 thermal shift, SYPRO orange fluorescence; percent of sucrose octasulfate shift, DMSO zero; AID 651658; activity (Tm shift, normalised), % at 9.99 µM; Q9HCT0; 340,000 tested, 1.5% active;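 active = mean Tm shift, scaled 0 neutral to 100 positive control, at about 1.3% or above, every replicate too, limit read from the data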
ERAP1 inh: ERAP1 (human) enzyme inhibition; Q9NZ08; recombinant ERAP1, Leu-AMC fluorescence, 60 min; inhibition, % at 10.7 µM; 340,000 tested, 0.15% active; AID 652197;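 active = mean replicate inhibition of at least 30%, or all replicates individually reaching that 30% level; inactive = mean below 30% and not every replicate reaching it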
SIRT5 block: blocks human SIRT5 desuccinylation of peptide. AID 652115. inhibition, % at 15 µM. 330,000 tested, 1.1% active. Purified SirT5, succinyl-peptide AMC, trypsin-coupled fluorescence. Q9NXA8; in the data active = inhibition above about 15%
Target sequence (Q9NXA8 whole entry, looked up): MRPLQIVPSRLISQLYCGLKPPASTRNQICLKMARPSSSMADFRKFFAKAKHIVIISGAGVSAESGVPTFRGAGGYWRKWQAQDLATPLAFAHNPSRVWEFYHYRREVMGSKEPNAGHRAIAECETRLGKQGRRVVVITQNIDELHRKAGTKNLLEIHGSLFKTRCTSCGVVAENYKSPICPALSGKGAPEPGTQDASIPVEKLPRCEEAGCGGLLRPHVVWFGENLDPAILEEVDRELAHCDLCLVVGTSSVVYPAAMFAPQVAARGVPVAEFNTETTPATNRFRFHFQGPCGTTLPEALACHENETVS
Casp6 inh: caspase-6 (human) enzyme inhibition; P55212; purified caspase-6, Z-VEID-R110 cleavage fluorescence; inhibition, % at 12.5 µM; 350,000 tested, 0.53% active; AID 686996;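 active = mean inhibition across replicates at least about 35%, with every replicate also reaching that limit, limit read from the data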
Target sequence (P55212 24-179 limits assumed): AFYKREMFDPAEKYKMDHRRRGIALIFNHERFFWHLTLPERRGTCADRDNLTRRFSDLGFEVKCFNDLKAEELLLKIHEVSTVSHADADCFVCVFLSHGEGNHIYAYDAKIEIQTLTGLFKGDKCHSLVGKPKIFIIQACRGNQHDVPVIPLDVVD
Target sequence (P55212 194-293 limits assumed): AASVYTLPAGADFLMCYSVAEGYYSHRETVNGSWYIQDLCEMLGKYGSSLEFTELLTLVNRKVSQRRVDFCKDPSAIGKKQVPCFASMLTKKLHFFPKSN
INS-1E GSIS act: GLuc luminescence reporter in INS-1E cells, primary screen for activators of glucose-dependent secretion of insulin; INS-1E GLuc reporter insulin secretion, 2-3 h; activation, % at 16.6 µM; 370,000 tested, 0.61% active; AID 743287;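 active = lowest replicate activation of at least 40%, so every replicate reaches that level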
Large screens that a line does not name were inactive. Hits are enriched below; roughly 3.3% of the tested compounds scored in any of these assays.

C[C@H](CO)N1C[C@H](C)[C@H](CN(C)Cc2ccccc2)Oc2cc(/C=C/c3ccccc3)ccc2S1(=O)=O	SIRT5 block 21
O=C(CSc1nnc(NC(=O)c2ccco2)s1)Nc1ccc(F)cc1F	none
O=C(NNc1ccccc1[N+](=O)[O-])Nc1ccccc1	none
O=C(C[C@H]1C[C@@H]2c3cc(NC(=O)C4CCOCC4)ccc3O[C@@H]2[C@@H](CO)O1)NCc1ccncc1	none
O=c1c2ccccc2nc(SCc2ccccc2F)n1C1CCCC1	Casp6 inh 38 (no result: SIRT5 block)
C[C@H]1CN([C@@H](C)CO)C(=O)c2cc(NS(=O)(=O)c3cn(C)cn3)ccc2O[C@@H]1CN(C)C(=O)Nc1ccccc1	none
COc1cccc(/C=C/C(=O)OCC(=O)NC2CCCCCCC2)c1	FGF22 binding 25.5 (no result: SIRT5 block)
CCCC(=O)Nc1ccc2c(c1)C(=O)N(C)[C@@H]1CC[C@@H](CC(=O)Nc3ccccc3)O[C@H]1CO2	none
CCCNC(=O)Nc1ccc2c(c1)OC[C@@H](C)N(CCC(F)(F)F)C[C@H](C)[C@H](OC)CN(C)C2=O	none (no result: ERAP1 inh, Casp6 inh)
C[C@@H]1CCCCO[C@H](CN(C)C(=O)CCCN(C)C)[C@H](C)CN([C@@H](C)CO)C(=O)c2cc(NS(=O)(=O)c3ccc(F)cc3)ccc2O1	none
CCS(=O)(=O)N1CC(=O)N2[C@H](CO)[C@H](c3ccc(C4=CCCCC4)cc3)[C@@H]2C1	SIRT5 block 22 (no result: FGF22 binding, ERAP1 inh, Casp6 inh)
C[C@H]1CN([C@@H](C)CO)C(=O)Cc2cc(NC(=O)Cc3ccccc3)ccc2O[C@H]1CN(C)C(=O)Nc1ccc2c(c1)OCO2	none
CC(C)(O)C#Cc1ccc(CN2CCN(Cc3ccsc3)C(CCO)C2)cc1 (configuration not stated)	FGF22 binding 43.3
O=c1[nH]c(SCc2ccccc2)nc2c1sc1ccccc12	FGF22 binding 44
Cc1ccc(S(=O)(=O)Nc2ccc3c(c2)CC(=O)N([C@H](C)CO)C[C@@H](C)[C@@H](CN(C)S(=O)(=O)c2cccs2)O3)cc1	none
CCn1c(C)[n+](Cc2ccccc2)c2ccc(Cl)cc21	none
Cc1ccc(S(=O)(=O)Nc2ccc3c(c2)C(=O)N([C@@H](C)CO)C[C@@H](C)[C@H](CN(C)CC2CCCCC2)OCCCC[C@H](C)O3)cc1	none
CCc1nnc(NC(=O)CSc2n[nH]c(-c3ccccc3O)n2)s1	FGF22 binding 1.8
O=C(NP(=O)(N1CCCC1)N1CCCC1)C1=C(N2CCOCC2)/C(=C/c2cccc([N+](=O)[O-])c2)CC1	FGF22 binding 44.4
C[C@@H]1CN([C@@H](C)CO)C(=O)c2cc(NC(=O)Nc3ccc4c(c3)OCO4)ccc2O[C@@H](C)CCCCO[C@H]1CN(C)CC1CCCCC1	FGF22 binding 1.4
O=C(C[C@@H]1CC[C@H]2[C@@H](COC[C@@H](O)CN2C(=O)c2cccnc2)O1)NCc1ccc(Cl)cc1	none
O=C(C[C@@H]1CC[C@@H](NC(=O)c2ccncc2)[C@@H](CO)O1)NCC1CCCCC1	none
CCOc1ncccc1C(=O)OC(C)C(=O)Nc1ccc(N2CCOCC2)cc1 (configuration not stated)	Casp6 inh 35
COc1ccc(S(=O)(=O)Nc2cccc3c2O[C@@H](CN(C)Cc2ccc(Cl)c(Cl)c2)[C@H](C)CN([C@H](C)CO)C3=O)cc1	none (no result: FGF22 binding, ERAP1 inh, SIRT5 block, Casp6 inh)
O=C(CSc1nc2ccccc2c(=O)n1CC1CCCO1)NCc1ccccc1 (configuration not stated)	INS-1E GSIS act 143.1
COc1ccccc1NS(=O)(=O)c1ccc(C)c(C(=O)NC2CCN(Cc3ccccc3)CC2)c1	none
COC(=O)c1ccc(NC(=O)C2CCCN(S(C)(=O)=O)C2)cc1 (configuration not stated)	FGF22 binding 42.9
COc1ccc(C2/C(=C(/O)c3ccc(S(=O)(=O)N4CCOCC4)cc3)C(=O)C(=O)N2CCN2CCOCC2)cc1 (configuration not stated)	none
CCOc1ccc(CC(=O)Nc2ccc(NC(=O)c3ccco3)cc2)cc1OCC	FGF22 binding 44 (no result: INS-1E GSIS act)
COC(=O)[C@]12C[C@H](CC(=O)N3CCOCC3)C(=O)N(CCC3=CCCCC3)C1=C[C@H](C(C)(C)C)O[C@@H]2C	none (no result: SIRT5 block, INS-1E GSIS act)
Cc1c(C(=O)N2CCOCC2)c(S(=O)(=O)Nc2ccccc2)c(C)n1C	SIRT5 block 19
O=C(CCCCn1ccc(=O)[nH]c1=O)Nc1ccc(O)c(C(=O)O)c1	FGF22 binding 43.1 (no result: SIRT5 block, INS-1E GSIS act)
C[C@@H]1CN([C@@H](C)CO)C(=O)c2cc(C#CCc3ccccc3)cnc2O[C@@H]1CN(C)C(=O)Cc1cccnc1	none
COc1ccc(-c2nn(-c3ccccc3)cc2/C=C2/SC(=S)N(CCC(=O)O)C2=O)cc1	Casp6 inh 46.5
COc1ccc(CNC(=O)CCc2c[nH]c3ccccc23)cc1	none
C[C@@H]1CN([C@@H](C)CO)C(=O)c2cccc(NC(=O)Nc3ccccc3)c2O[C@H]1CN(C)C(=O)NC1CCCCC1	none
COc1ccccc1-n1c(SCC(=O)O)nc2c(sc(=S)n2-c2ccc(C)c(C)c2)c1=O	SIRT5 block 16.9 (no result: INS-1E GSIS act)
S=C(Nc1ccc2nsnc2c1)N1CCCC1	Casp6 inh 47
O=C(COC(=O)c1ccc([N+](=O)[O-])o1)Nc1ccc(F)cc1	Casp6 inh 55
CCOC(=O)C1=C(O)C(=O)N(Cc2cccnc2)C1c1ccc(C)cc1 (configuration not stated)	FGF22 binding 44
COc1ccc(C=C2NC(=O)NC2=O)cc1O	none (no result: SIRT5 block, INS-1E GSIS act)
C[C@H]1CN([C@@H](C)CO)C(=O)c2cccc(NC(=O)c3ccc(-c4nccs4)cc3)c2O[C@H]1CN(C)S(C)(=O)=O	SIRT5 block 17
CCCS(=O)(=O)N1CCN(S(=O)(=O)c2ccccc2[N+](=O)[O-])CC1	FGF22 binding 43
CCOc1cc(C(=O)OCc2cccc(OC)c2OC)ccc1OCC(=O)N1CCOCC1	SIRT5 block 15.8
O=C(Nc1ccc(Cl)c(Cl)c1)N[C@@H]1CC[C@@H](CCn2cc(C3CC3)nn2)O[C@H]1CO	none
CC(C)Cn1cnc2c1c(=O)n(CC(=O)N(C)C)c(=O)n2Cc1ccccc1	FGF22 binding 44
CN(C)C(=O)[C@H]1[C@H](CO)[C@H]2Cn3c(cccc3=O)[C@@H]1N2C(=O)c1ccccc1	none
Cc1ccc(C(=O)Nc2nnc(CC(=O)N/N=C/c3ccncc3)s2)cc1	FGF22 binding 43.9
O=C(c1ccc(NS(=O)(=O)c2cccc3cccnc23)cc1)N1CCCCC1	FGF22 binding 44 (no result: Casp6 inh)
NC(=O)c1ccc(NC(=O)COc2ccc([N+](=O)[O-])cc2Cl)cc1	FGF22 binding 43
C/C=C/c1ccc([C@@H]2[C@H](CO)N(C(C)=O)C23CN(C(=O)c2ccncc2)C3)cc1	none
CN(c1nc2nonc2nc1NC1CC1)C1CCOC1 (configuration not stated)	FGF22 binding 43
COc1ccc2c3c([nH]c2c1)[C@H](CO)N(C(C)=O)CC31CN(C(=O)Nc2c(C)noc2C)C1	none (no result: ERAP1 inh, SIRT5 block, Casp6 inh)
CCCNc1nc2c(c(=O)[nH]c(=O)n2C)n1Cc1ccc(F)cc1	none
COC(=O)c1c(C)[nH]c(C(=O)/C=C/c2ccccc2)c1C	INS-1E GSIS act 55.9 (no result: FGF22 binding, ERAP1 inh, SIRT5 block, Casp6 inh)
COC(=O)[C@]12C[C@H](CC(=O)N3CCCC3)C(=O)N(CCC3=CCCCC3)C1=C[C@H](C(C)(C)C)O[C@@H]2C	INS-1E GSIS act 294.0 (no result: SIRT5 block)
